{
  "source": "the supplement of paper PMC8728848",
  "binders": {"B1": {"name": "SSR1 (Sclerotium rolfsii), A0A0M3KL30 (protein)", "chain": "TYKITVRVYQTNPDAFFHPVEKTVWKYANGGTWTITDDQHVLTMGGSGTSGTLRFHADNGESFTATFGVHNYKRWCDIVTNLAADETGMVINQQYYSQKNREEARERQLSNYQVKNAKGRNFQIVYTEAEGNDLHANLIIG"}},
  "assay_in_all_cases": "glycan array binding signal (z-score within array); higher = stronger binding",
  "settings_in_all_cases": "glycan notation: IUPAC condensed, linker removed",
  "key": {"[1]": {"biological_target": "Fuc(a1-2)Gal(b1-3)GalNAc(b1-4)[Neu5Ac(a2-3)]Gal(b1-4)Glc", "method_in_brief": "(§1)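 The Consortium for Functional Glycomics database supplied 3228 glycan arrays, of which those lacking an available protein sequence were dropped. The binding signal, a within-array Z-score, was averaged across arrays of the same protein sequence and across linkers. Negative scores can be read as non-binding.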"}, "[2]": {"biological_target": "Fuc(a1-2)Gal(b1-3)GlcNAc(b1-3)[Gal(b1-4)GlcNAc(b1-6)]Gal(b1-4)Glc", "method_in_brief": "as §1"}, "[3]": {"biological_target": "Fuc(a1-2)Gal(b1-4)GlcNAc(b1-3)Gal(b1-4)GlcNAc", "method_in_brief": "as §1"}, "[4]": {"biological_target": "Fuc(a1-2)Gal(b1-4)GlcNAc(b1-3)[Fuc(a1-3)[Gal(b1-4)]GlcNAc(b1-6)]Gal(b1-4)Glc", "method_in_brief": "as §1"}, "[5]": {"biological_target": "Fuc(a1-2)Gal(b1-4)[Fuc(a1-3)]GlcNAc(b1-3)Gal(b1-4)[Fuc(a1-3)]GlcNAc", "method_in_brief": "as §1"}, "[6]": {"biological_target": "Fuc(a1-2)[Gal(a1-3)]Gal(b1-4)GlcNAc(b1-3)[Fuc(a1-2)[Gal(a1-3)]Gal(b1-4)GlcNAc(b1-6)]GalNAc", "method_in_brief": "as §1"}, "[7]": {"biological_target": "Fuc(a1-2)[Gal(a1-3)]Gal(b1-4)GlcNAc(b1-6)GalNAc", "method_in_brief": "as §1"}, "[8]": {"biological_target": "Fuc(a1-2)[GalNAc(a1-3)]Gal(b1-3)GlcNAc(b1-2)Man(a1-3)[Fuc(a1-2)[GalNAc(a1-3)]Gal(b1-3)GlcNAc(b1-2)Man(a1-6)]Man(b1-4)GlcNAc(b1-4)GlcNAc", "method_in_brief": "as §1"}, "[9]": {"biological_target": "Fuc(a1-2)[GalNAc(a1-3)]Gal(b1-4)GlcNAc(b1-3)Gal(b1-4)GlcNAc", "method_in_brief": "as §1"}, "[10]": {"biological_target": "Fuc(a1-3)[Gal(b1-4)]GlcNAc(b1-2)Man(a1-3)[Fuc(a1-3)[Gal(b1-4)]GlcNAc(b1-2)Man(a1-6)]Man(b1-4)GlcNAc(b1-4)[Fuc(a1-6)]GlcNAc", "method_in_brief": "as §1"}, "[11]": {"biological_target": "Fuc(a1-3)[Gal(b1-4)]GlcNAc(b1-6)GalNAc", "method_in_brief": "as §1"}, "[12]": {"biological_target": "Gal(a1-3)Gal(b1-4)GlcNAc(b1-2)Man(a1-3)[Gal(a1-3)Gal(b1-4)GlcNAc(b1-2)Man(a1-6)]Man(b1-4)GlcNAc(b1-4)GlcNAc", "method_in_brief": "as §1"}, "[13]": {"biological_target": "Gal(b1-3)[Fuc(a1-4)]GlcNAc", "method_in_brief": "as §1"}, "[14]": {"biological_target": "Gal(b1-3)[Neu5Ac(a2-6)]GalNAc", "method_in_brief": "as §1"}, "[15]": {"biological_target": "Gal(b1-4)GlcNAc(b1-2)Man(a1-3)[Gal(b1-4)GlcNAc(b1-2)Man(a1-6)]Man(b1-4)GlcNAc(b1-4)GlcNAc", "method_in_brief": "as §1"}, "[16]": {"biological_target": "Gal(b1-4)GlcNAc(b1-2)Man(a1-3)[Gal(b1-4)GlcNAc(b1-2)Man(a1-6)][GlcNAc(b1-4)]Man(b1-4)GlcNAc(b1-4)[Fuc(a1-6)]GlcNAc", "method_in_brief": "as §1"}, "[17]": {"biological_target": "Gal(b1-4)GlcNAc(b1-2)Man(a1-3)[GlcNAc(b1-4)][Gal(b1-4)GlcNAc(b1-2)Man(a1-6)]Man(b1-4)GlcNAc(b1-4)GlcNAc", "method_in_brief": "as §1"}, "[18]": {"biological_target": "Gal(b1-4)GlcNAc(b1-2)Man(a1-6)Man(b1-4)GlcNAc(b1-4)GlcNAc", "method_in_brief": "as §1"}, "[19]": {"biological_target": "Gal(b1-4)GlcNAc(b1-2)Man(a1-6)[GlcNAc(b1-2)Man(a1-3)]Man(b1-4)GlcNAc(b1-4)GlcNAc", "method_in_brief": "as §1"}, "[20]": {"biological_target": "Gal(b1-4)GlcNAc(b1-3)Gal(b1-3)GalNAc", "method_in_brief": "as §1"}, "[21]": {"biological_target": "Gal(b1-4)GlcNAc(b1-3)Gal(b1-4)GlcNAc(b1-3)Gal(b1-4)GlcNAc(b1-2)[Gal(b1-4)GlcNAc(b1-3)Gal(b1-4)GlcNAc(b1-3)Gal(b1-4)GlcNAc(b1-6)]Man(a1-6)[Gal(b1-4)GlcNAc(b1-3)Gal(b1-4)GlcNAc(b1-3)Gal(b1-4)GlcNAc(b1-2)Man(a1-3)]Man(b1-4)GlcNAc(b1-4)[Fuc(a1-6)]GlcNAc", "method_in_brief": "as §1"}, "[22]": {"biological_target": "Gal(b1-4)GlcNAc(b1-3)Gal(b1-4)GlcNAc(b1-3)GalNAc", "method_in_brief": "as §1"}, "[23]": {"biological_target": "Gal6S(b1-4)Glc", "method_in_brief": "as §1"}, "[24]": {"biological_target": "Gal6S(b1-4)GlcNAc", "method_in_brief": "as §1"}, "[25]": {"biological_target": "GlcNAc(a1-3)Gal(b1-4)GlcNAc", "method_in_brief": "as §1"}, "[26]": {"biological_target": "GlcNAc(a1-4)Gal(b1-4)GlcNAc", "method_in_brief": "as §1"}, "[27]": {"biological_target": "GlcNAc(a1-4)Gal(b1-4)GlcNAc(b1-3)Gal(b1-4)Glc", "method_in_brief": "as §1"}, "[28]": {"biological_target": "GlcNAc(a1-4)Gal(b1-4)GlcNAc(b1-3)Gal(b1-4)GlcNAc", "method_in_brief": "as §1"}},
  "note": "This excerpt belongs to a sample that is enriched for the strongest signals.",
  "data": [
    {"binder": "B1", "values": [
      {"measurement": "glycan array binding signal (z-score)", "setting": "[1]", "result": -0.338},
      {"measurement": "glycan array binding signal (z-score)", "setting": "[2]", "result": -0.321},
      {"measurement": "glycan array binding signal (z-score)", "setting": "[3]", "result": -0.335},
      {"measurement": "glycan array binding signal (z-score)", "setting": "[4]", "result": -0.328},
      {"measurement": "glycan array binding signal (z-score)", "setting": "[5]", "result": -0.306},
      {"measurement": "glycan array binding signal (z-score)", "setting": "[6]", "result": -0.325},
      {"measurement": "glycan array binding signal (z-score)", "setting": "[7]", "result": -0.34},
      {"measurement": "glycan array binding signal (z-score)", "setting": "[8]", "result": 0.338},
      {"measurement": "glycan array binding signal (z-score)", "setting": "[9]", "result": 0.292},
      {"measurement": "glycan array binding signal (z-score)", "setting": "[10]", "result": -0.33},
      {"measurement": "glycan array binding signal (z-score)", "setting": "[11]", "result": -0.33},
      {"measurement": "glycan array binding signal (z-score)", "setting": "[12]", "result": -0.321},
      {"measurement": "glycan array binding signal (z-score)", "setting": "[13]", "result": -0.333},
      {"measurement": "glycan array binding signal (z-score)", "setting": "[14]", "result": 0.823},
      {"measurement": "glycan array binding signal (z-score)", "setting": "[15]", "result": -0.338},
      {"measurement": "glycan array binding signal (z-score)", "setting": "[16]", "result": -0.334},
      {"measurement": "glycan array binding signal (z-score)", "setting": "[17]", "result": -0.342},
      {"measurement": "glycan array binding signal (z-score)", "setting": "[18]", "result": -0.337},
      {"measurement": "glycan array binding signal (z-score)", "setting": "[19]", "result": 3.01},
      {"measurement": "glycan array binding signal (z-score)", "setting": "[20]", "result": 1.12},
      {"measurement": "glycan array binding signal (z-score)", "setting": "[21]", "result": -0.33},
      {"measurement": "glycan array binding signal (z-score)", "setting": "[22]", "result": 0.602},
      {"measurement": "glycan array binding signal (z-score)", "setting": "[23]", "result": -0.323},
      {"measurement": "glycan array binding signal (z-score)", "setting": "[24]", "result": -0.336},
      {"measurement": "glycan array binding signal (z-score)", "setting": "[25]", "result": 3.12},
      {"measurement": "glycan array binding signal (z-score)", "setting": "[26]", "result": 3.11},
      {"measurement": "glycan array binding signal (z-score)", "setting": "[27]", "result": 3.37},
      {"measurement": "glycan array binding signal (z-score)", "setting": "[28]", "result": 4.43}
    ]}
  ]
}
